This passage reports outcome results from PubChem BioAssay AID2401 (Southern Research Specialized Biocontainment Screening …, 2010).

Out of some 2,200 compounds screened, about 530 (24%) were called active.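 Rule for the calls: active = inhibition above a set limit at one or more concentrations of the dose series; inactive = inhibition under that limit at every dose.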 Only a sample is shown. Entries that show only a call come without a potency. Potency and affinity values are given separately.

The nature of this assay: nmpC-GFP reporter counter-screen in S. Typhimurium, dose response, counter-screen for PhoP regulon inhibitor project, Salmonella Typhimurium, GFP fluorescence (AID 2401).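 Note: S. typhimurium with Mg-insensitive nmpC-GFP reporter grown at 10 µM Mg2+; drop in reporter fluorescence reflects general culture growth inhibition.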 Particulars: 4 h; series mostly up to 150 µM.
Regarding `NC(=O)CCc1c[nH]c2ccccc12`, the result was inactive.
Turning to `O=C(Cc1c[nH]c2ccccc12)N/N=C/c1ccc(F)cc1`, the result was inactive.
As to `CCc1nn2cc(C(=O)c3cc(Cl)ccc3O)cnc2c1-c1ccc(F)cc1`, the call was inactive.
With `Cc1cc(C(=O)COC(=O)CNC(=O)c2ccco2)c(C)n1Cc1ccco1`, the call was inactive.
Consider `c1ccc(Nc2ccnc(Nc3ccccc3)n2)cc1`, for which the molecule was classed as inactive.
For `Cc1[nH]c2ccccc2c1C(O)CN1CCN(c2cccc(C(F)(F)F)c2)CC1` (stereo not drawn), the call was inactive.
Consider `Brc1cccc(CNc2nc3ccccc3n2CCN2CCCCC2)c1`, for which the result was inactive.
With `Cc1cc(C(=O)N/N=C/c2ccc[nH]2)no1`, the molecule was classed as inactive.
`CC(C)CCNC(=S)Nc1ccc([N+](=O)[O-])cc1`: the result was inactive.
`CC1=CC(C)C2(CO)COC(c3ccccc3O)C1C2C` (stereo not drawn): the outcome was inactive.
As for `CCOC(=O)c1sc(-c2ccc(C(F)(F)F)cc2)nc1O`, the result was inactive.
`CC(Oc1ccc(Cl)cc1)c1ccnn1S(=O)(=O)c1ccccc1` (stereo not drawn): the call was inactive.
With `CC(=O)Nc1ccc(S(=O)(=O)N2CCC(n3cnc4cc(F)ccc43)CC2)cc1`, the call was inactive.
On to `CCOC(=O)C1=C(C)N=c2s/c(=C\c3ccncc3)c(=O)n2C1c1ccc2c(c1)OCO2` (stereo not drawn), for which the molecule was classed as inactive.
In the case of `COc1ccc(C(=O)COc2nc(C)cc(C)c2C#N)cc1`, the outcome was inactive.
The same measure for `COc1ccc2nc(NC(=O)C3CCCN3S(=O)(=O)c3ccc(C)cc3)sc2c1` (stereo not drawn): “inactive”.
The same measure for `Clc1ccc(Nc2ncnc3c2cnn3-c2ccccc2)cc1`: “inactive”; for `COc1cc(CNc2ccc(CNc3ncn[nH]3)cc2)ccc1OCC(=O)NC(C)(C)C`: “inactive”; for `NC[C@@]12CCCC1C1CCC2C1` (stereo partly drawn): “inactive”.
With `O=C(Oc1ccc[nH]c1=O)c1cc([N+](=O)[O-])cc([N+](=O)[O-])c1`, the outcome was inactive.
For `CC(O)CNc1cc(N)c([N+](=O)[O-])cc1[N+](=O)[O-]` (stereo not drawn), the call was inactive.
Turning to `CC(NC(=O)C1(C)CC1(Br)Br)C(C)(C)C` (stereo not drawn), the molecule was classed as inactive.
Turning to `Cc1cc(C(=O)N/N=C/c2cc(Br)cc(Br)c2OC(=O)c2ccccc2)n[nH]1`, the molecule was called inactive.
The result for `Cc1cc2ncn(C3CC(=O)N(Cc4ccc(N5CCCC5=O)cc4)C3=O)c2cc1C` (stereo not drawn) reads “inactive”; that for `O=C(CSc1nnc2n(C3CCCCC3)c(=O)c3ccccc3n12)OC1CCCCC1`, “inactive”; that for `Cc1ccc2cc(C(=O)O)c(C)nc2c1`, “inactive”.
The same measure for `Cc1ccccc1NC(=O)Nc1cccs1`: “inactive”; for `Cc1ccc(S(=O)(=O)N2CCCC2C(=O)OCc2ccco2)cc1` (stereo not drawn): “inactive”.
The same measure for `CCCOc1ccc(Cn2cnc3ccccc32)cc1`: “inactive”; for `Cc1cc(C)nc(NC(=O)Cc2cccs2)n1`: “inactive”; for `Cc1c(C)n(Cc2ccccc2)c2ncnc(N)c12`: “inactive”.
With `O=C(NCc1cccnc1)c1cc2ccccc2oc1=O`, the outcome was inactive.
As to `COC(=O)Cc1ccc(NC(=S)N2CCN(c3ccc(F)cc3)CC2)cc1`, the outcome was inactive.
`CCn1cc(C(=O)NCc2ccncc2)c(=O)c2cc(F)c(N3CCN(C(=O)c4ccco4)CC3)cc21`: the molecule was called inactive.
`Cc1cc(SCC(N)=O)nc(SCC(=O)c2ccccc2)n1`: the call was inactive.
`COC(=O)C1(O)CC(C(C)C)=NN1C(=O)c1ccc(Cl)cc1` (stereo not drawn): the call was inactive.
In the case of `Cc1ccc(C(=O)NC(=S)Nc2cccc3c(C)cc(C)nc23)cc1`, the outcome was inactive.
`Cc1ccc(Nc2nnc(C3C(=O)N(C)C4(C)CC3c3cc(Br)ccc3O4)s2)cc1` (stereo not drawn): the call was inactive.
As for `Cc1cccc(OCCSCc2nc3ccccc3[nH]2)c1`, the molecule was called inactive.
With `Cn1c(SCC(=O)N2c3ccccc3CCc3ccccc32)nnc1-c1cc2ccccc2cc1O`, the call was inactive.
As to `O=C(Cn1nc(C(F)(F)F)c2c1CCCCC2)N1CCOCC1`, the molecule was called inactive.
For the molecule `CCOC(=O)C1=CSC2=NS(=O)(=O)CCN12`, the result was inactive.
The result for `[O-]/[N+](=C\c1ccncc1)c1ccccc1` reads “inactive”; that for `Cc1c(C(=O)Nc2cccc(Cl)c2)c2ccccn2c1CCc1ccncc1`, “inactive”.
Consider `COc1cc(C)ccc1OCCCOc1ccccc1Br`, for which the result was inactive.
The same measure for `COC(=O)c1cc(C#N)c(Oc2ccccc2OC)nc1C`: “inactive”; for `Cc1occc1C(=O)n1cnc2ccccc21`: “inactive”; for `COc1cccc2[nH]c3c(N4CCC(C)CC4)ncnc3c12`: “inactive”.
With `NC(=O)C1(NC(=O)[C@@H]2CC3(CC(c4cccc(NC(=O)[C@@H]5CCC(=O)N5)c4)=NO3)CN2C(=O)Cc2ccc(Cl)cc2)CC1` (stereo partly drawn), the molecule was called inactive.
With `Cc1ccc(/C(O)=C2\C(=O)C(=O)N(CC(C)O)C2c2cccc(F)c2)cc1` (stereo not drawn), the molecule was classed as inactive.
For `CCCCOc1ccc(S(=O)(=O)NNC(=O)C2Cc3c(ccc4ccccc34)O2)cc1` (stereo not drawn), the molecule was called inactive.
With `O=C(CN1CCCCC1)Nc1cccc(Br)c1`, the outcome was inactive.
As for `Cc1ccc(S(=O)(=O)c2c(C(=O)c3ccccc3)cnc3cc4c(cc23)OCCO4)cc1`, the molecule was called inactive.
Turning to `OC(COc1ccc2ccccc2c1Br)Cn1ccnc1` (stereo not drawn), the molecule was called inactive.
In the case of `CC(C)c1ccc(C2NC(=O)NC3=C2CCc2ccccc23)cc1` (stereo not drawn), the outcome was inactive.
Regarding `CCCCOc1ccc(NC(=O)Nc2nnc(C)s2)cc1`, the result was inactive.
On to `N/C(=N/OC(=O)c1ccccc1Cl)c1ncc([N+](=O)[O-])s1`, for which the outcome was inactive.
The result for `CC(=O)c1ccc(NC(=O)Nc2cccc(Cl)c2)cc1` reads “inactive”.
Regarding `O=C(Nc1ccc(Cl)c(Cl)c1)Nc1ccccc1O`, the molecule was classed as inactive.
The result for `Cc1ccc(Oc2ccc3c(c2)C(=O)N(c2ccc(S(=O)(=O)Nc4nccs4)cc2)C3=O)cc1` reads “inactive”.
Regarding `CN(C)C(CNC(=O)Nc1cccc(Cl)c1)c1cccnc1` (stereo not drawn), the result was inactive.
Consider `COc1ccc(N2CCN(C(=O)C3CCCO3)CC2)cc1` (stereo not drawn), for which the outcome was inactive.
For `CN1C(=O)CC(P(=O)(c2ccccc2)c2ccccc2)N(C)C1=O` (stereo not drawn), the outcome was inactive.
Take `c1ccc(OCCCN2CCCC2)cc1`: the outcome was inactive.
Take `O=C(C1CCN(C2CC(=O)N(Cc3ccccc3)C2=O)CC1)N1CCCCCC1` (stereo not drawn): the outcome was inactive.
For the molecule `COc1cccc(NC(=O)Cn2c(=O)n(CCCC(=O)NCc3ccco3)c(=O)c3ccccc32)c1`, the molecule was classed as inactive.
For `Nc1ccc2oc(=O)c3ccccc3c2c1`, the molecule was classed as inactive.
For `Nc1ccc2oc3ccccc3c2c1`, the outcome was inactive.
As for `COC(=O)c1sccc1NC(=O)CSc1ccccc1NS(=O)(=O)c1ccc(Cl)cc1`, the result was inactive.
As to `Cc1ccc(N2C(=O)CC(n3ccnc3)C2=O)cc1C` (stereo not drawn), the call was inactive.
For the molecule `CCN(CC)CCCn1c(=S)[nH]c2cc(OC)c(OC)cc2c1=O`, the molecule was classed as inactive.
The same measure for `CC(=O)C1=C(C)Nc2ncnn2C1c1ccccc1OCc1ccccc1` (stereo not drawn): “inactive”.
For the molecule `CCOc1ccc(-n2c(SCc3nc(-c4ccc(C)cc4)no3)nnc2-c2ccncc2)cc1`, the call was inactive.
As to `O=S(=O)(Nc1ccc2c(c1)nc1n2CCN(Cc2ccccc2)C1)c1ccc(Cl)cc1`, the call was inactive.
The result for `Nc1cccc(-c2nc3ccc(N)cc3s2)c1` reads “inactive”; that for `O=C(NCc1ccco1)c1ccc(Br)s1`, “inactive”; that for `Cn1c(=N)n(CC(=O)c2ccc(Br)s2)c2ccccc21`, “inactive”.
As to `O=C(Nc1cccn(Cc2c(Cl)cccc2Cl)c1=O)c1ccccc1Cl`, the molecule was classed as inactive.
As to `COc1ccc(C(=O)C(CO)Oc2ccccc2OC)cc1OC` (stereo not drawn), the molecule was classed as inactive.
Consider `Clc1ccc(OCCn2cnc3ccccc32)cc1`, for which the molecule was called inactive.
Consider `Cc1cccc(OCCCSc2nc3ccc(C)cc3[nH]2)c1`, for which the molecule was called inactive.
Take `S=C(Nc1ccccc1)Nc1nc2ccccc2n1CCOc1ccc(Cl)cc1`: the molecule was called inactive.
Turning to `CCCCCCOC(=O)Sc1nc2ccccc2o1`, the molecule was called inactive.
As to `COc1ccc(/C=C/C(=O)O)cc1COc1cccc(C)c1`, the call was inactive.
The same measure for `COc1ccccc1OCc1ccc(C(=O)N2CCN(C(=O)c3ccco3)CC2)cc1`: “inactive”.
Take `COc1ccccc1NC(=S)NNC(=O)c1c(Cl)c(C)nn1C`: the outcome was inactive.
As to `Cc1ccc(Nc2nc(CSc3nnc(-c4cccnc4)n3-c3ccccc3F)cs2)cc1`, the molecule was called inactive.
For the molecule `O=C(c1cccc(S(=O)(=O)N2CCOCC2)c1)N1CCCC1`, the molecule was called inactive.
Consider `O=C(c1ccccc1)N1CCSC1=S`, for which the result was inactive.
In the case of `Cn1c(-c2ccc3nc(N)sc3c2)nc2cc(N)ccc21`, the molecule was called inactive.
The same measure for `Nc1ccc(Nc2ccccc2N)cc1`: “inactive”; for `Cc1cc2c(c(=O)n1C)C(Cc1ccccc1)C(C#N)=C(N)O2` (stereo not drawn): “inactive”; for `O=C(CSc1nc2[nH]ncc2c(=O)[nH]1)N1CCCCC1`: “inactive”.
In the case of `C=CCNC(=S)NNC(=O)c1cccn(Cc2ccc(Cl)cc2)c1=O`, the molecule was classed as inactive.
Take `COc1ccc(-c2cc(N3CCCC3)n3ncnc3n2)cc1`: the outcome was inactive.
Regarding `Cc1ccc(OCc2nc3ccccc3[nH]2)cc1`, the result was inactive.
The same measure for `COC(=O)Cn1c(C)nc2ccccc21`: “inactive”; for `COc1ccc(OCCSc2nnc3sc4ccccc4n23)cc1`: “inactive”; for `CNc1ncc(Cc2ccccc2)s1`: “inactive”.
Take `CCn1c(SCc2ccc(F)cc2)nnc1C1CCN(S(=O)(=O)c2ccc(OC)cc2)CC1`: the call was inactive.
For the molecule `O=C1CC(c2ccco2)CC(O)=C1C=Nc1cc(Cl)cc(Cl)c1` (stereo not drawn), the result was inactive.
In the case of `c1csc(C2Nc3ccccc3-c3nc4ccccc4n32)c1` (stereo not drawn), the outcome was inactive.
The result for `C=CCOc1ccc(Br)cc1/C=N/O` reads “inactive”; that for `O=C(Cc1cn2ccsc2n1)Nc1ccccc1Oc1ccccc1`, “inactive”; that for `CCn1c2ccccc2c2cc(N)ccc21`, “inactive”.
Regarding `CC(C)(C)c1ccc(C(=O)Nc2ccc(C=C(C#N)C#N)cc2)cc1`, the molecule was called inactive.
Turning to `C=CCNC(=O)CC(=O)N/N=C/c1ccc(C(=O)OC)cc1`, the molecule was classed as inactive.
In the case of `Cc1[nH]nc2c1C(c1cc(Br)cs1)C(C#N)=C(N)O2` (stereo not drawn), the molecule was called inactive.
As for `Cc1cc(C)cc(-n2nc(C)cc2N)c1`, the call was inactive.
In the case of `N#CC(CC(=O)c1ccc(F)cc1)c1ccc2c(c1)OCO2` (stereo not drawn), the outcome was inactive.
`CCn1c(Cc2c(C)[nH]c3ccccc23)n[nH]c1=S`: the result was inactive.
In the case of `O=c1[nH]c2ccccc2n1C1=CCCC1`, the result was inactive.
The same measure for `c1ccc2c3c([nH]c2c1)-c1[nH]ncc1CC3`: “inactive”.
As for `Nc1c(C(=O)NCCc2ccc(Cl)cc2)sc2ccc(S(=O)(=O)N3CCCCC3)cc12`, the molecule was called inactive.
Consider `CSc1cccc(NC(=O)c2ccco2)c1`, for which the molecule was classed as inactive.
On to `CC1N(C)c2cc(NC(=O)c3ccco3)ccc2C1(C)C` (stereo not drawn), for which the molecule was classed as inactive.
For the molecule `Cc1oc(CC(C)C)c(CN2CCCC2)c1C(=O)O`, the molecule was called inactive.
The same measure for `COc1ccc2c(c1)[nH]c1c(N3CCN(Cc4ccc5c(c4)OCO5)CC3)ncnc12`: “inactive”.
